Results filed as inconclusive are left out. The source made the active and inactive calls. Unless noted, calls follow the shape of the dose curve; as a rule, active = well fitted curve in the direction sought with a large enough effect; inconclusive = small, poorly fitted or top-dose-only effect, or another doubt; inactive = no such curve, though single readings can be large; an effect the other way counts as inactive or inconclusive.
Tests used:
[1] = molecular target: Glucocorticoid receptor (Homo sapiens) (UniProt P04150); experiment: GR-GFP Redistribution (AID 450;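 active = compounds whose dose series gives a full or clear partial fitted curve of increased nuclear translocation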; also: potency is read from the fitted curve at half-maximal effect)
Chain of Glucocorticoid receptor (Homo sapiens) (P04150 whole entry, looked up, the tested form may be a part): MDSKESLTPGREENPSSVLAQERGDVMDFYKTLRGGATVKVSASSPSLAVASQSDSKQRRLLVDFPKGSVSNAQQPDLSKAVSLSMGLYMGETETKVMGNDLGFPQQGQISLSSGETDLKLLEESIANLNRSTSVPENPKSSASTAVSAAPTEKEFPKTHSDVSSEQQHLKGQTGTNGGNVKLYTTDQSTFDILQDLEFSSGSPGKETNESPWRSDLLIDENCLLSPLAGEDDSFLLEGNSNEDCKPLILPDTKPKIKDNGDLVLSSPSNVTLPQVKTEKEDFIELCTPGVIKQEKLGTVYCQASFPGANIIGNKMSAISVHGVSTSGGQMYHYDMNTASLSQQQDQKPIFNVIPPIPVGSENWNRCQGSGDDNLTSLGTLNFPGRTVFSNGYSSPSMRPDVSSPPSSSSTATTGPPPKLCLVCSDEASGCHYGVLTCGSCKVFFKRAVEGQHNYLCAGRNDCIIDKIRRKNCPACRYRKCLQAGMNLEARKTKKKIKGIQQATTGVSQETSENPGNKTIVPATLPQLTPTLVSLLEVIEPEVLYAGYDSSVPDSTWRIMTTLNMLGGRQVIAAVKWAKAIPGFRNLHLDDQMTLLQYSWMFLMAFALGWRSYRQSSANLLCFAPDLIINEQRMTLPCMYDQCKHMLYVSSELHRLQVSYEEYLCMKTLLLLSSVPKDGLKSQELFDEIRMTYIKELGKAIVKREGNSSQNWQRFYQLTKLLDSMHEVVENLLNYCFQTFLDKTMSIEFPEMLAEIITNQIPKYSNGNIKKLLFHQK

[2] = molecular target: Glucocorticoid receptor (Homo sapiens) (UniProt P04150); experiment: GR-EFC Redistribution (AID 451; calls by dose curve; also: potency is read from the fitted curve at half-maximal effect); details: CHO-K1 GR-EFC translocation, beta-gal luminescence, 2 h
Procedure, shortened: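 CHO-K1 cells expressing nuclear EA and GR-ED fragments of b-gal; compounds titrated up to 46 uM final, 2 h at 37 C. GR nuclear translocation read as complemented b-gal luminescence after 1 h RT detection.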

[3] = molecular target: Mitogen-activated protein kinase 10 (Mus musculus) (UniProt Q61831); experiment: JNK3 AlphaScreen Assay (AID 530; active = well fitted curve in either direction with a large enough effect, not every such curve was filed as active;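 also: kinase came from lysate of stimulated human HepG2 cells; signal reports phosphorylation of biotinylated GST-cJun 1-79 at Ser73 with 10 µM ATP; % is scaled to controls: 0 for no effect and ±100 for the full control effect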)
Procedure, shortened: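 Pre-activated (IL-1β/TNFα) JNK3 in HepG2 lysates phosphorylates biotin-GST-cJun(1-79), 10 uM ATP; anti-phospho-cJun(Ser73) AlphaScreen read at room temperature, pH 7.6 Tris buffer. Compounds pre-incubated 15 min as titrations.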

[4] = molecular target: 3',5'-cyclic-AMP phosphodiesterase 4B (Homo sapiens) (UniProt Q07343); experiment: qHTS Assay for Inhibitors of PDE-IV (AID 607; active = well fitted activation curve with a large enough effect in the main read-out, with a control signal flat, not every such curve was filed as active; also: % of control where 0% means no effect)
Chain of 3',5'-cyclic-AMP phosphodiesterase 4B (Homo sapiens) (Q07343 whole entry, looked up): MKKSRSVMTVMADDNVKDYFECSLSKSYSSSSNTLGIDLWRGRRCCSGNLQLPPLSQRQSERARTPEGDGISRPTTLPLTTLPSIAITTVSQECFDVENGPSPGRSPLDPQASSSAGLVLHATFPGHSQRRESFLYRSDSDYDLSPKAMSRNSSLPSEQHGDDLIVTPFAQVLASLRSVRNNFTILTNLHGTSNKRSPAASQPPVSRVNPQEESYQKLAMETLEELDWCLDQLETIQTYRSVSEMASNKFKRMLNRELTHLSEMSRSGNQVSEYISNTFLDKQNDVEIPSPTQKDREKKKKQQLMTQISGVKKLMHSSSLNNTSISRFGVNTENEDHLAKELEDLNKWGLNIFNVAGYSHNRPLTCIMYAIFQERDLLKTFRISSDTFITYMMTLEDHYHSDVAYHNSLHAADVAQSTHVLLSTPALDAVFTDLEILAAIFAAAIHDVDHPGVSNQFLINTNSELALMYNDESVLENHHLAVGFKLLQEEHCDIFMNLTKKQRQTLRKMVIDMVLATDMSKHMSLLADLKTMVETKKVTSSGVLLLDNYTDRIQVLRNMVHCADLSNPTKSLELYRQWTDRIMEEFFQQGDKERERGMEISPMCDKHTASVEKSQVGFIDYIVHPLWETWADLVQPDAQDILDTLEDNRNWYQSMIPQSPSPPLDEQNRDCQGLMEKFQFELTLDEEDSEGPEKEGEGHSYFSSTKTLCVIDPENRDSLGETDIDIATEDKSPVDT
Procedure, shortened: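 HEK293 ACTOne cells with CNG channel (1000/well), endogenous PDE4; membrane potential dye, compounds up to 22.9 uM final. Fluorescence Ex 535/Em 590; RO 20-1724 (100 uM final) as reference.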

[5] = molecular target: Cytochrome P450 3A4 (Homo sapiens) (UniProt P08684); experiment: qHTS Assay for Activators of Cytochrome P450 3A4 (AID 885); also: nearly all actives have a fitted effect of over 65% in size
Chain of Cytochrome P450 3A4 (Homo sapiens) (P08684 whole entry, looked up): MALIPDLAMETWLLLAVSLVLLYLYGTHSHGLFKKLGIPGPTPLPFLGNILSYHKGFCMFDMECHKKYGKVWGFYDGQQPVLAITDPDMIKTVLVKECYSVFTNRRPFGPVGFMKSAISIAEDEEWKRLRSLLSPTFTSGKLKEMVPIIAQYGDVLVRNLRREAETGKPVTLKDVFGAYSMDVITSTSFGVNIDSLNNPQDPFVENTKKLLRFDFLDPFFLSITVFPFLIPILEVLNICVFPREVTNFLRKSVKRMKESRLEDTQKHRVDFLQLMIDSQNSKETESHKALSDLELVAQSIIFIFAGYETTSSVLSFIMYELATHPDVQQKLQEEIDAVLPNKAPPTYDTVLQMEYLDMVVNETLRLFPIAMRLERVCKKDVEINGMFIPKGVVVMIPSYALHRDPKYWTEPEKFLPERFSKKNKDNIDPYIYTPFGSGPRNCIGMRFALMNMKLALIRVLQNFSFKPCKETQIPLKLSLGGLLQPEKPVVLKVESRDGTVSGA
Procedure, shortened: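 Human CYP3A4 (20 nM) with Luciferin-PPXE at 25 uM (its KM) in 200 mM KPO4; 10 min compound preincubation, then NADPH regeneration and 60 min reaction at RT. Luciferin read by luminescence; normalized to 57 uM ketoconazole full inhibition.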

[6] = molecular target: ATP-dependent 6-phosphofructokinase (Trypanosoma brucei brucei) (UniProt O15648); experiment: qHTS Assay to Find Inhibitors of T. brucei phosphofructokinase: hit validation (AID 492961); also: % is scaled to controls: 0 for no effect and ±100 for the full control effect
Chain of ATP-dependent 6-phosphofructokinase (Trypanosoma brucei brucei) (O15648 whole entry, looked up): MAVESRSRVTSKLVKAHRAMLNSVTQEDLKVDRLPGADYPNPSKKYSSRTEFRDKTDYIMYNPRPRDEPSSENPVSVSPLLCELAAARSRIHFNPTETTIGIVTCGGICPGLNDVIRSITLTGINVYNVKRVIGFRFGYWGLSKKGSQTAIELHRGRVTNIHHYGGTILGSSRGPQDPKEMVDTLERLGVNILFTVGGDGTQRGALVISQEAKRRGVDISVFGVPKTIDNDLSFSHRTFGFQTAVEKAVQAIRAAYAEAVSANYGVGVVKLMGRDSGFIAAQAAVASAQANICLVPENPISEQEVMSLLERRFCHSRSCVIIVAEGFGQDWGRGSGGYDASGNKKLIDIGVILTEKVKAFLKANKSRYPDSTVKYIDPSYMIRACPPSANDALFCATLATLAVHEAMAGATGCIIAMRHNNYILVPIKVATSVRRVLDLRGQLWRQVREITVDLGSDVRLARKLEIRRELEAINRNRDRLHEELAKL
Procedure, shortened: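 Luminescence from ADP-Glo reports ADP generated as T. brucei PFK (1.25 nM) phosphorylates 0.5 mM fructose-6-phosphate using 0.1 mM ATP. Reactions ran 45 min at room temperature, pH 8.0.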

[7] = molecular target: Ubiquitin carboxyl-terminal hydrolase 1 (Homo sapiens) (UniProt O94782); experiment: Inhibitors of USP1/UAF1: Pilot qHTS (AID 504865);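 also: rhodamine fluorescence freed from ubiquitin-rhodamine substrate followed over time; top concentration of the series differs between compounds; % is scaled to controls: 0 for no effect and ±100 for the full control effect; nearly all actives have a fitted effect of over 35% in size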
Chain of Ubiquitin carboxyl-terminal hydrolase 1 (Homo sapiens) (O94782 whole entry, looked up): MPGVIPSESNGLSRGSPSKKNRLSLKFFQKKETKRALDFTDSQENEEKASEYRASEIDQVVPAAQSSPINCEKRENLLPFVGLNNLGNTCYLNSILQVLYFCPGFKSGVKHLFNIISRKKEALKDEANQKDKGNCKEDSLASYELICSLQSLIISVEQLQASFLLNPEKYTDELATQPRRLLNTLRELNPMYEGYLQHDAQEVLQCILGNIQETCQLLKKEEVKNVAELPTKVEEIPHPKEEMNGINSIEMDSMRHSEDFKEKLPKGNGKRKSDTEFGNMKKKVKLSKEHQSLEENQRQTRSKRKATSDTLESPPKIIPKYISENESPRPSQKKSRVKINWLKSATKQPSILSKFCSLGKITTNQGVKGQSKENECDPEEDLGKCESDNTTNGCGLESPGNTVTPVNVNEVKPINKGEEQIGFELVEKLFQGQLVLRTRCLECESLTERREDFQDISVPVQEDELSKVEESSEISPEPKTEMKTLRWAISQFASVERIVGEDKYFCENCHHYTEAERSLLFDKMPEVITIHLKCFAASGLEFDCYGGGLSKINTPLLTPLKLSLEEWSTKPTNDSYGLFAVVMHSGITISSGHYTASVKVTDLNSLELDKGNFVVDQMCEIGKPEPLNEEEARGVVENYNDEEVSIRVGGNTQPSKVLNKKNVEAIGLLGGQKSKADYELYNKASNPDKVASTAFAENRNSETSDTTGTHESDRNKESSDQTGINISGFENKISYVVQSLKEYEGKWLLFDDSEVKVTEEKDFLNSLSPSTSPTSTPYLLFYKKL
Procedure, shortened: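 In 50mM HEPES pH 7.8 containing 0.5mM EDTA, 1mM TCEP, 0.1 mg/ml BSA and 0.01% Tween-20, 1nM USP1/UAF1 is exposed to compound for 15 min, then Ub-Rho (150nM final) is added and fluorescence is read over time.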

[8] = molecular target: Luciferin 4-monooxygenase (Photinus pyralis) (UniProt P08659); experiment: Biochemical firefly luciferase enzyme assay for NPC (AID 624030);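 also: purified P. pyralis luciferase at 10 nM with luciferin and ATP substrate; 0% = DMSO and -100% = full luciferase inhibition by PTC124 control; nearly all actives have a fitted effect of over 70% in size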
Chain of Luciferin 4-monooxygenase (Photinus pyralis) (P08659 whole entry, looked up): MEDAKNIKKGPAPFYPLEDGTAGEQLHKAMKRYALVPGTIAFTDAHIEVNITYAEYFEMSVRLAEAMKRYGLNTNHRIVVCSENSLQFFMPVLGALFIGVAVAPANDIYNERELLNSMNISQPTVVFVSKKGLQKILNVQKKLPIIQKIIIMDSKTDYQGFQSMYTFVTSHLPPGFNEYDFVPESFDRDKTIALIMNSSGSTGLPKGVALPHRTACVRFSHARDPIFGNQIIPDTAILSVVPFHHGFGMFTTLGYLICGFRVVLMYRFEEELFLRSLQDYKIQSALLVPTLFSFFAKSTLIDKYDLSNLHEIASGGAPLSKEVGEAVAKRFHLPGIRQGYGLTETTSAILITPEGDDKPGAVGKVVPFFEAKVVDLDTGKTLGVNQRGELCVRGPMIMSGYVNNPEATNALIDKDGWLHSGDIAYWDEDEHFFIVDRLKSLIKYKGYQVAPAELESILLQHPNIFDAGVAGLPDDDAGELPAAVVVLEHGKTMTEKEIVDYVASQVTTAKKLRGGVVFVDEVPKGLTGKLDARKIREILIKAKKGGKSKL
Procedure, shortened: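 Purified P. pyralis luciferase at 10 nM in 50 mM Tris Acetate (final), luminescence read within 5 minutes of enzyme addition to compounds. Activity normalised to PTC124 versus DMSO; concentration-response curves classed by r2, magnitude and activity.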

[9] = S16 Schwann cell viability assay (CellTiter-Glo assay) (AID 624031);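 also: cellular ATP luminescence as a viability measure; plate controls were DMSO-treated cells for no effect and cell-free wells for full effect; nearly all actives have a fitted effect of over 70% in size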
Procedure, shortened: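 Native S16 rat Schwann cells in DMEM/10% FBS without phenol red were incubated overnight, then exposed to compounds for 24 h at 37 °C/5% CO2. Viability was read as ATP luminescence (CellTiter-Glo), normalized to no-cell wells and DMSO (0%).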

[10] = S16 Schwann cell PMP22 intronic element beta-lactamase assay (AID 624044; calls by dose curve;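 also: 0% = DMSO and -100% = potassium clavulanate positive control; nearly all actives have a fitted effect of over 15% in size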); details: S16 rat Schwann cells, PMP22 element beta-lactamase FRET, 24 h; ratio activity, negative = inhibition: at 38.3 µM (top of the series)
Procedure, shortened: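 Rat S16 Schwann cells with beta-Lac driven by a PMP22 intronic element, compound-treated 24 h at 37 °C. LiveBLAzer FRET B/G read: 460 nm normalized to potassium clavulanate vs DMSO; 535 nm FRET as viability; concentration-effect curves classified.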

[11] = qHTS profiling for inhibitors of Plasmodium falciparum proliferation (AID 504749);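 also: 0% = DMSO vehicle and full inhibition = artemisinin control; nearly all actives have a fitted effect of over 60% in size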; details: P. falciparum in erythrocytes, SYBR Green DNA, 72 h, at 12.8 µM (top of the series)
Procedure, shortened: (§1)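 P. falciparum-infected erythrocytes (0.3% parasitemia, 2.5% hematocrit) incubated with compound 72 h at 37 C, 5% CO2. Parasite DNA detected by SYBR Green after lysis, overnight at room temperature; normalised to 0.29 uM artemisinin and DMSO.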

3D7 = experiment: as above; details: P. falciparum in erythrocytes, SYBR Green DNA, 72 h; series mostly up to 28.7 µM
Procedure, shortened: as §1

7G8 = experiment: as above; details: P. falciparum in erythrocytes, SYBR Green DNA, 72 h; series mostly up to 28.7 µM
Procedure, shortened: as §1

AA1029 = experiment: as above; details: P. falciparum in erythrocytes, SYBR Green DNA, 72 h; series mostly up to 28.7 µM
Procedure, shortened: as §1

AS120 = experiment: as above; details: P. falciparum in erythrocytes, SYBR Green DNA, 72 h; series mostly up to 28.7 µM
Procedure, shortened: as §1

ATS189 = experiment: as above; details: P. falciparum in erythrocytes, SYBR Green DNA, 72 h; series mostly up to 28.7 µM
Procedure, shortened: as §1

ATS95 = experiment: as above; details: P. falciparum in erythrocytes, SYBR Green DNA, 72 h; series mostly up to 28.7 µM
Procedure, shortened: as §1

C2A = experiment: as above; details: P. falciparum in erythrocytes, SYBR Green DNA, 72 h; series mostly up to 28.7 µM
Procedure, shortened: as §1

CP185 = experiment: as above; details: P. falciparum in erythrocytes, SYBR Green DNA, 72 h; series mostly up to 28.7 µM
Procedure, shortened: as §1

CP191 = experiment: as above; details: P. falciparum in erythrocytes, SYBR Green DNA, 72 h; series mostly up to 28.7 µM
Procedure, shortened: as §1

CP192 = experiment: as above; details: P. falciparum in erythrocytes, SYBR Green DNA, 72 h; series mostly up to 28.7 µM
Procedure, shortened: as §1

CP194 = experiment: as above; details: P. falciparum in erythrocytes, SYBR Green DNA, 72 h; series mostly up to 28.7 µM
Procedure, shortened: as §1

CP201 = experiment: as above; details: P. falciparum in erythrocytes, SYBR Green DNA, 72 h; series mostly up to 28.7 µM
Procedure, shortened: as §1

CP203 = experiment: as above; details: P. falciparum in erythrocytes, SYBR Green DNA, 72 h; series mostly up to 28.7 µM
Procedure, shortened: as §1

CP211 = experiment: as above; details: P. falciparum in erythrocytes, SYBR Green DNA, 72 h; series mostly up to 28.7 µM
Procedure, shortened: as §1

CP217 = experiment: as above; details: P. falciparum in erythrocytes, SYBR Green DNA, 72 h; series mostly up to 28.7 µM
Procedure, shortened: as §1

CP237 = experiment: as above; details: P. falciparum in erythrocytes, SYBR Green DNA, 72 h; series mostly up to 28.7 µM
Procedure, shortened: as §1

CP238 = experiment: as above; details: P. falciparum in erythrocytes, SYBR Green DNA, 72 h; series mostly up to 28.7 µM
Procedure, shortened: as §1

CP247 = experiment: as above; details: P. falciparum in erythrocytes, SYBR Green DNA, 72 h; series mostly up to 28.7 µM
Procedure, shortened: as §1

CP250 = experiment: as above; details: P. falciparum in erythrocytes, SYBR Green DNA, 72 h; series mostly up to 28.7 µM
Procedure, shortened: as §1

CP252 = experiment: as above; details: P. falciparum in erythrocytes, SYBR Green DNA, 72 h; series mostly up to 28.7 µM
Procedure, shortened: as §1

CP256 = experiment: as above; details: P. falciparum in erythrocytes, SYBR Green DNA, 72 h; series mostly up to 28.7 µM
Procedure, shortened: as §1

CP260 = experiment: as above; details: P. falciparum in erythrocytes, SYBR Green DNA, 72 h; series mostly up to 28.7 µM
Procedure, shortened: as §1

CCCC[C@H]1C(=O)N(c2ccccc2)N(c2ccc(O)cc2)C1=O
inactive: Potency [1] > 20.6 µM | Potency [2] > 20.6 µM | Potency [3] | Potency [4] | Potency [5] | Potency [6] | Potency [7] | Potency [8] | Potency [9] | Potency [10] | activity, negative = inhibition ([11]; parasite line A) -7.31% | activity, negative = inhibition ([11]; parasite line B) 3.99% | Potency (3D7) | Potency (7G8) | Potency (AA1029) | Potency (AS120) | Potency (ATS189) | Potency (ATS95) | Potency (C2A) | Potency (CP185) | Potency (CP191) | Potency (CP192) | Potency (CP194) | Potency (CP201) | Potency (CP203) | Potency (CP211) | Potency (CP217) | Potency (CP237) | Potency (CP238) | Potency (CP247) | Potency (CP250) | Potency (CP252) | Potency (CP256) | Potency (CP260)

Source: PubChem BioAssay (NCATS)
